The structures appear in SMILES notation.

A short description of this assay: small-molecule microarray binders of probe aEGFR, primary screen, biochemical, biotinylated probe, 635/667 nm fluorescence (AID 1097).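 Further: probe is a biotinylated anti-EGFR antibody binding compounds printed on slides; score combines fluorescence near 667 nm and signal to noise of each spot.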 As to conditions: higher = more signal.
In turn, `CCCC=C(CCC)[C@@H](NC(=O)c1ccc(C(F)(F)F)cc1)c1ccc(C(F)(F)F)cc1` registered a composite z-score of 0.208. With `Cc1ccccc1C(O)C1C=CC2C(=O)N(c3ccccc3)C(=O)C2N1Nc1ccccc1` (stereo unspecified) the figure was 0.183; with `CCOC(=O)C[C@H]1[C@H](OC(=O)c2ccccc2-c2ccccc2)[C@@H](NC(=O)c2ccc3ccccc3c2)c2cc(OCCCO)ccc2N1C(=O)Cc1ccc(OC)cc1`, 0.0004; with `COc1ccc(C(=O)Nc2ccc3c(c2)[C@@]2(O[C@H](CCO)[C@@H]([Si](C)(C)c4ccc(OC)cc4)[C@@H]2C)C(=O)N3Cc2ccccc2)cc1`, -0.0828. With `COCCOC(=O)N1C(=O)[C@@]2(c3cc(C#CCC(C(=O)OC)C(=O)OC)ccc31)[C@H](c1ccc(O)cc1)N1[C@H](c3ccccc3)[C@H](c3ccccc3)OC(=O)[C@H]1[C@@H]2C(=O)Nc1nc2ccccc2s1` the figure was 0.106. With `C=C(COC)/C(=C/C[C@H](OC(C)=O)c1ccccc1OCCO)c1cc(C(=O)OC)ccc1OC` the figure was -0.0815; with `O=C1[C@H]2C=C(I)[C@H](C[C@@H]2OCCCCCCO)[C@@]12CO2`, -0.133; with `CCCCC(=C=CC[C@H](O)c1ccc(CO)o1)CCO`, -0.0041. Compound `COc1ccccc1CN1C(=O)c2ccccc2[C@](Cc2ccccc2I)(C(=O)NCC(C)C)[C@@H]1c1ccc(CO)cc1` yielded a composite z-score of -0.0721. Regarding `C=CCC(OC(C)=O)[C@@H]1[C@@H](N(Cc2ccc(-c3ccccc3)cc2)C(=O)c2cccc3ccccc23)c2cc(OCCCO)ccc2N1C(=O)Cc1ccc(OC)cc1` (stereo partly specified), the composite z-score was 0.122.

Turning to `CC(C)N1C(=O)c2ccccc2[C@](C)(C(=O)NCC(F)(F)F)[C@@H]1c1ccc(CO)cc1`, the composite z-score was -0.179.

Values taken from PubChem BioAssay.
